# From PubChem BioAssay AID1159580 (chemical genetic matrix, 2015)
# Hit rate of the full screen: of about 5,500 compounds, about 2,000 (36%) were called active. Not shown: some 18% with an inconclusive outcome. Some of the results follow. Values without a mark were called inactive. No stated cut-off is given here; in the data, active means normalized growth mostly below about 0.91 (no sharp cut-off); inconclusive means no clear call, values can overlap the other calls; inactive means mostly above about 0.92.
# Assay: chemical genetic growth profiling, strain panel (AID 1159580);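 further: tested at 20 µM; growth read once vehicle control cultures reached saturation at 30 °C; 1 = growth at the plate median or of vehicle wells; lower values mean less growth of the strain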
# Details: growth OD
structure (smiles),measurement,setting,value
COc1ccc2cc(CCC(C)=O)ccc2c1,normalized growth,"S. cerevisiae deletion strains, locus YJR075W, strain HOC1, active compounds read low",0.965
same,normalized growth,"S. cerevisiae deletion strains, locus YKL009W, strain mrt4, active compounds read low",0.86 (active)
same,normalized growth,"S. cerevisiae deletion strains, locus YKL068W, active compounds read low",0.963
same,normalized growth,"S. cerevisiae deletion strains, locus YKL085W, strain MDH1 (second series), active compounds read low",0.966
same,normalized growth,"S. cerevisiae deletion strains, locus YKL085W, strain MDH1, active compounds read low",0.966
same,normalized growth,"S. cerevisiae deletion strains, locus YKL160W, strain elf1, active compounds read low",0.997
same,normalized growth,"S. cerevisiae deletion strains, locus YKL190W, strain CNB1, active compounds read low",0.972
same,normalized growth,"S. cerevisiae deletion strains, locus YKR001C, strain vps1, active compounds read low",0.932
same,normalized growth,"S. cerevisiae deletion strains, locus YKR026C, strain gcn3, active compounds read low",0.984
same,normalized growth,"S. cerevisiae deletion strains, locus YKR091W, strain srl3, active compounds read low",0.992
same,normalized growth,"S. cerevisiae deletion strains, locus YLL001W, strain dnm1, active compounds read low",0.982
same,normalized growth,"S. cerevisiae deletion strains, locus YLL026W, active compounds read low",0.991
same,normalized growth,"S. cerevisiae deletion strains, locus YLL041C, strain sdh2, active compounds read low",0.996
same,normalized growth,"S. cerevisiae deletion strains, locus YLR027C, strain aat2, active compounds read low",0.997
same,normalized growth,"S. cerevisiae deletion strains, locus YLR039C, strain RIC1, active compounds read low",1.11
same,normalized growth,"S. cerevisiae deletion strains, locus YLR058C, strain SHM2, active compounds read low",0.948
same,normalized growth,"S. cerevisiae deletion strains, locus YLR102C, strain apc9, active compounds read low",0.944
same,normalized growth,"S. cerevisiae deletion strains, locus YLR113W, strain HOG1, active compounds read low",0.965
same,normalized growth,"S. cerevisiae deletion strains, locus YLR221C, strain rsa3, active compounds read low",0.992
same,normalized growth,"S. cerevisiae deletion strains, locus YLR258W, strain gsy2, active compounds read low",0.998
same,normalized growth,"S. cerevisiae deletion strains, locus YLR262C, strain YPT6 (second series), active compounds read low",1.03
same,normalized growth,"S. cerevisiae deletion strains, locus YLR262C, strain YPT6, active compounds read low",1.04
same,normalized growth,"S. cerevisiae deletion strains, locus YLR268W, strain sec22, active compounds read low",1.01
same,normalized growth,"S. cerevisiae deletion strains, locus YLR320W, strain mms22, active compounds read low",0.971
same,normalized growth,"S. cerevisiae deletion strains, locus YLR330W, strain CHS5, active compounds read low",0.951
same,normalized growth,"S. cerevisiae deletion strains, locus YLR342W, strain FKS1 (second series), active compounds read low",0.885
same,normalized growth,"S. cerevisiae deletion strains, locus YLR342W, strain FKS1, active compounds read low",0.993
same,normalized growth,"S. cerevisiae deletion strains, locus YLR357W, strain rsc2, active compounds read low",0.992
same,normalized growth,"S. cerevisiae deletion strains, locus YLR370C, strain arc18, active compounds read low",0.998
same,normalized growth,"S. cerevisiae deletion strains, locus YLR371W, strain rom2, active compounds read low",0.932
same,normalized growth,"S. cerevisiae deletion strains, locus YLR384C, strain iki3, active compounds read low",0.986
same,normalized growth,"S. cerevisiae deletion strains, locus YLR418C, strain cdc73, active compounds read low",0.78 (active)
same,normalized growth,"S. cerevisiae deletion strains, locus YML016C, strain PPZ1, active compounds read low",0.941
same,normalized growth,"S. cerevisiae deletion strains, locus YML032C, strain rad52, active compounds read low",0.967
same,normalized growth,"S. cerevisiae deletion strains, locus YML120C, strain ndi1, active compounds read low",0.985
same,normalized growth,"S. cerevisiae deletion strains, locus YML124C, strain tub3, active compounds read low",0.929 (active)
same,normalized growth,"S. cerevisiae deletion strains, locus YMR058W, strain fet3, active compounds read low",0.996
same,normalized growth,"S. cerevisiae deletion strains, locus YMR078C, strain ctf18, active compounds read low",0.929
same,normalized growth,"S. cerevisiae deletion strains, locus YMR125W, strain sto1, active compounds read low",1.01
same,normalized growth,"S. cerevisiae deletion strains, locus YMR129W, active compounds read low",0.983
same,normalized growth,"S. cerevisiae deletion strains, locus YMR205C, strain PFK2, active compounds read low",1.01
same,normalized growth,"S. cerevisiae deletion strains, locus YMR223W, strain ubp8, active compounds read low",0.895 (active)
same,normalized growth,"S. cerevisiae deletion strains, locus YMR231W, strain pep5, active compounds read low",0.999
same,normalized growth,"S. cerevisiae deletion strains, locus YMR263W, strain SAP30, active compounds read low",0.923
same,normalized growth,"S. cerevisiae deletion strains, locus YMR307W, strain GAS1, active compounds read low",0.917
same,normalized growth,"S. cerevisiae deletion strains, locus YNL067W, strain RPL9B, active compounds read low",0.97
same,normalized growth,"S. cerevisiae deletion strains, locus YNL071W, strain lat1, active compounds read low",0.987
same,normalized growth,"S. cerevisiae deletion strains, locus YNL128W, strain TEP1, active compounds read low",0.963
same,normalized growth,"S. cerevisiae deletion strains, locus YNL153C, strain GIM3, active compounds read low",0.975
same,normalized growth,"S. cerevisiae deletion strains, locus YNL183C, strain NPR1, active compounds read low",0.91
same,normalized growth,"S. cerevisiae deletion strains, locus YNL209W, strain ssb2, active compounds read low",0.995
same,normalized growth,"S. cerevisiae deletion strains, locus YNL233W, strain BNI4, active compounds read low",0.972
same,normalized growth,"S. cerevisiae deletion strains, locus YNL248C, strain rpa49, active compounds read low",1.02
same,normalized growth,"S. cerevisiae deletion strains, locus YNL250W, strain rad50, active compounds read low",0.943
same,normalized growth,"S. cerevisiae deletion strains, locus YNL271C, strain bni1, active compounds read low",0.939
same,normalized growth,"S. cerevisiae deletion strains, locus YNL298W, strain CLA4, active compounds read low",0.919
same,normalized growth,"S. cerevisiae deletion strains, locus YNL307C, strain MCK1, active compounds read low",0.827 (active)
same,normalized growth,"S. cerevisiae deletion strains, locus YNL322C, strain KRE1 (second series), active compounds read low",0.996
same,normalized growth,"S. cerevisiae deletion strains, locus YNL322C, strain KRE1, active compounds read low",0.961
same,normalized growth,"S. cerevisiae deletion strains, locus YNR049C, strain mso1, active compounds read low",0.991
same,normalized growth,"S. cerevisiae deletion strains, locus YNR052C, strain pop2, active compounds read low",0.972
same,normalized growth,"S. cerevisiae deletion strains, locus YOL006C, strain TOP1, active compounds read low",0.672
same,normalized growth,"S. cerevisiae deletion strains, locus YOL012C, strain htz1",1.84
same,normalized growth,"S. cerevisiae deletion strains, locus YOL147C, strain pex11, active compounds read low",0.939
same,normalized growth,"S. cerevisiae deletion strains, locus YOR001W, strain rrp6, active compounds read low",0.979
same,normalized growth,"S. cerevisiae deletion strains, locus YOR061W, strain CKA2, active compounds read low",0.947
same,normalized growth,"S. cerevisiae deletion strains, locus YOR069W, strain VPS5, active compounds read low",0.97
same,normalized growth,"S. cerevisiae deletion strains, locus YOR070C, strain gyp1, active compounds read low",0.991
same,normalized growth,"S. cerevisiae deletion strains, locus YOR080W, strain dia2, active compounds read low",0.988
same,normalized growth,"S. cerevisiae deletion strains, locus YOR083W, strain WHI5, active compounds read low",0.985
same,normalized growth,"S. cerevisiae deletion strains, locus YOR106W, strain vam3, active compounds read low",1
same,normalized growth,"S. cerevisiae deletion strains, locus YOR136W, strain idh2, active compounds read low",0.956
same,normalized growth,"S. cerevisiae deletion strains, locus YOR144C, strain elg1, active compounds read low",0.951
same,normalized growth,"S. cerevisiae deletion strains, locus YOR184W, strain ser1, active compounds read low",0.786 (active)
same,normalized growth,"S. cerevisiae deletion strains, locus YOR231W, strain MKK1, active compounds read low",0.93
same,normalized growth,"S. cerevisiae deletion strains, locus YOR265W, strain rbl2, active compounds read low",0.987
same,normalized growth,"S. cerevisiae deletion strains, locus YOR270C, strain vph1, active compounds read low",0.886
same,normalized growth,"S. cerevisiae deletion strains, locus YOR290C, strain snf2, active compounds read low",0.977
same,normalized growth,"S. cerevisiae deletion strains, locus YOR316C, strain cot1, active compounds read low",0.943
same,normalized growth,"S. cerevisiae deletion strains, locus YPL051W, strain arl3, active compounds read low",0.985
same,normalized growth,"S. cerevisiae deletion strains, locus YPL055C, strain LGE1, active compounds read low",0.88
same,normalized growth,"S. cerevisiae deletion strains, locus YPL078C, strain atp4, active compounds read low",0.981
same,normalized growth,"S. cerevisiae deletion strains, locus YPL106C, strain sse1, active compounds read low",0.96
same,normalized growth,"S. cerevisiae deletion strains, locus YPL240C, strain hsp82, active compounds read low",0.992
same,normalized growth,"S. cerevisiae deletion strains, locus YPL241C, strain CIN2, active compounds read low",0.96
same,normalized growth,"S. cerevisiae deletion strains, locus YPL256C, strain CLN2, active compounds read low",0.911
same,normalized growth,"S. cerevisiae deletion strains, locus YPR119W, strain clb2, active compounds read low",0.943
same,normalized growth,"S. cerevisiae deletion strains, locus YPR141C, strain kar3, active compounds read low",0.924
same,normalized growth,"S. cerevisiae deletion strains, locus YPR163C, strain tif3, active compounds read low",0.935
same,normalized growth,"S. cerevisiae deletion strains, locus YPR167C, strain met16, active compounds read low",0.941
same,normalized growth,"S. cerevisiae deletion strains, strain wtn01, active compounds read low",0.959
same,normalized growth,"S. cerevisiae strains, strain wild type, active compounds read low",0.935
